Measurements: article PMC5540273 (PLoS ONE, 2017)

Key:
Conditions in all cases: concentration: 1 μM, replicates: in singlicate; n = 1
TRPM6 = test system: TRPM6
TSSK1B = test system: TSSK1B
TSSK3 = test system: TSSK3
TTK = test system: TTK
TXK = test system: TXK
[1] = test system: TYK2(JH1domain-catalytic)
[2] = test system: TYK2(JH2domain-pseudokinase)
TYRO3 = test system: TYRO3
ULK1 = test system: ULK1
ULK2 = test system: ULK2
ULK3 = test system: ULK3
VEGFR2 = test system: T1, VEGFR2
T1 construct: gene KDR

VPS34 = test system: T2, VPS34
T2 construct: gene PIK3C3

VRK2 = test system: VRK2
WEE1 = test system: WEE1
WEE2 = test system: WEE2
WNK1 = test system: WNK1
WNK2 = test system: WNK2
WNK3 = test system: WNK3
WNK4 = test system: WNK4
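Further: KINOMEscan kinase panel screen.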

| Structure (SMILES) | %Inh (TRPM6) [%] | %Inh (TSSK1B) [%] | %Inh (TSSK3) [%] | %Inh (TTK) [%] | %Inh (TXK) [%] | %Inh [1] [%] | %Inh [2] [%] | %Inh (TYRO3) [%] | %Inh (ULK1) [%] | %Inh (ULK2) [%] | %Inh (ULK3) [%] | %Inh (VEGFR2) [%] | %Inh (VPS34) [%] | %Inh (VRK2) [%] | %Inh (WEE1) [%] | %Inh (WEE2) [%] | %Inh (WNK1) [%] | %Inh (WNK2) [%] | %Inh (WNK3) [%] | %Inh (WNK4) [%] |
| --- | --- | --- | --- | --- | --- | --- | --- | --- | --- | --- | --- | --- | --- | --- | --- | --- | --- | --- | --- | --- |
| COc1cc2ncn(-c3cc(OCc4ccncc4)c(C(N)=O)s3)c2cc1OC [GSK336313] | 24 | 0 | 11 | 0 | 6 | 3 | 13 | 0 | 16 | 0 | 9 | 7 | 5 | 0 | 33 | 15 | 7 | 0 | 10 | 0 |
| Cc1c(Cn2c(C)nn3c(=O)cc(N4CCO[C@H](C)C4)nc23)cccc1C(F)(F)F [GSK2373690] | 0 | 0 | 14 | 0 | 3 | 0 | 0 | 22 | 14 | 0 | 21 | 0 | 59 | 0 | 5 | 5 | 11 | 4 | 20 | 0 |
| COc1cc2nccc(Nc3cccc(Oc4ccccc4)c3)c2cc1OC.Cl [GW284543] | 11 | 11 | 13 | 0 | 3 | 5 | 0 | 0 | 6 | 15 | 8 | 12 | 35 | 0 | 8 | 14 | 0 | 11 | 10 | 0 |
| COc1cc2ncn(-c3cc(OCCCc4ccccc4)c(C(N)=O)s3)c2cc1OC [GSK205189] | 0 | 0 | 10 | 12 | 0 | 0 | 0 | 0 | 2 | 0 | 3 | 0 | 0 | 0 | 12 | 4 | 0 | 8 | 0 | 0 |
| COc1ccc(-c2coc3ccc(-c4nnc(SCc5cccc(C#N)c5)o4)cc23)cc1 | 0 | 0 | 0 | 6 | 2 | 10 | 0 | 0 | 0 | 5 | 81 | 10 | 0 | 0 | 0 | 8 | 0 | 0 | 0 | 3 |
| CC(C)(C)c1ccc(C(=O)Nc2cn3cc(-c4ccccc4)ccc3n2)cc1 | 0 | 0 | 8 | 0 | 9 | 0 | 6 | 5 | 0 | 49 | 12 | 0 | 0 | 1 | 6 | 0 | 0 | 0 | 0 | 16 |
| Nc1ncnc2c1ncn2-c1cccc(F)c1 [SKF-97560] | 74 | 22 | 20 | 0 | 0 | 38 | 35 | 9 | 7 | 26 | 21 | 6 | 4 | 29 | 0 | 0 | 3 | 73 | 0 | 54 |
| CCn1c(-c2ccoc2)nc2cnccc21 [SB-733887] | 52 | 0 | 6 | 0 | 28 | 27 | 50 | 0 | 29 | 4 | 11 | 65 | 0 | 8 | 4 | 0 | 15 | 18 | 19 | 0 |
| COc1ccc(-c2cc3c(C)nc(N)nc3n([C@H]3CC[C@H](O)CC3)c2=O)cn1 | 0 | 0 | 0 | 0 | 0 | 0 | 0 | 0 | 0 | 0 | 0 | 0 | 0 | 0 | 0 | 0 | 0 | 0 | 0 | 18 |
| Nc1nccc2scc(-c3ccc4c(c3)CCN4C(=O)Cc3ccccc3)c12 [GSK2576924] | 13 | 0 | 14 | 0 | 4 | 14 | 0 | 0 | 2 | 0 | 12 | 5 | 0 | 0 | 14 | 0 | 17 | 26 | 27 | 0 |
| O=C1NC(=O)C(c2ccccc2)=C1Nc1cccc(O)c1 [SB-390534] | 0 | 0 | 0 | 0 | 14 | 14 | 0 | 0 | 0 | 12 | 26 | 7 | 19 | 0 | 0 | 1 | 0 | 0 | 0 | 9 |
